Assay results reported in the supplement of paper PMC6555819.

system: VDR:RXRa (NR concentration 270 nM, RXRa partner concentration 90 nM); assay: PBM binding z-score (relative to random genomic background probes); higher = stronger binding; sequences stand for … in GC…GCGATTGACAGCGTAGAATGAAGG
Protocol: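 Protein-binding microarray (Agilent 4x180K custom design, double-stranded 60-nt probes: 5' GC cap, 34-nt variable region, 24-nt constant primer region; full probe sequence given). Purified or IVT nuclear receptor:RXRα heterodimers (3:1 NR:RXRα, mostly 270:90 nM) or homodimers were incubated for 1 h in PBS with 2% milk and no ligand, then detected with Alexa488 antibodies. Fluorescence from o1-orientation probes (~5 replicates averaged) was converted to z-scores against 500 random hg19 background probes. Variable regions are seed direct-repeat (DR0–DR5) sites, all their single-nucleotide variants and half-site ablations.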

| Sequence | PBM binding z-score |
| --- | --- |
| AGTCAAAGTTCACTTGGTAACGTAAGATTCAGCT | 4.07 |
| TCTAGTAGTTGATTAGGGCAACCGAAACAGCGGA | 0.217 |
| GCATATAGGTAAAACAAGGTGAAAGTCCGATTGT | 0.401 |
| ATCTCTAGGTAAGACTCAGTTCAGCGAAGAACGC | 0.97 |
| AGTCAAAGTTCATGTAGGTAACGTAAGATATGCT | 4.84 |
| AGTCAAAGTTCAGAACGAGGTAACGTAAAGCACG | 2.86 |
| CCAGACACGTGAGAAGGTAACTCAGCCTCGATTA | -0.39 |
| AGAATGAGGTTATACGTGGATCAGGGAAGAAAGT | 1.56 |
| CCTCGGAGGACAACAGGAAGTCAGAGCTGCCAGA | -0.718 |
| CAAACTAGGTCACCGGAAGGTCAAAGGCCGCATG | 5.88 |
| CCTGCTACGTCATGGTCAGCTAATCTACAGTATG | -0.408 |
| CCTATTAGTTGACCATAAGGGCAAACGAAGCTCG | 0.834 |
| ACTAGCTGGTCAGCTGAGGTCACACACAATTCGG | 4.56 |
| ACTTACGGGCCAACGAGGTTATAGCACGCGTATA | 3.84 |
| TCATATAGGTAATTGCTAGGTGAAAGTCCGATCT | 0.884 |
| TAGCCTAGGTTATTCAGGGGCCAGTATAGAAAGC | 0.101 |
| ATCTCGAGGTAACAAGTTCAGTGAAAGAGAGGAC | 2.63 |
| CAGCCTAGGTCAGGGCCAGTATGGGAGGAACGTT | -0.0336 |
| AGTCAAAGTTCAGGACGAGGCAACGTAAAGCACG | 1.93 |
| GATACAGGGTCAGCAAGAGGCCAGAGTATGGAAA | 3.43 |

| Sequence | PBM binding z-score |
| --- | --- |
| CCTACCAGGCCAATCTGGGTCACTCAAGGCTTGA | 0.999 |
| TCCTATAGGTAAACAGGTGAAAGTCCGTAAGTTA | 0.775 |
| TCTTGTAGTTCAGCAGGTTAAGAAAGCTGGCCAA | 1.78 |
| CCGGCTGGGGCATAAGGTTACCATAAGCCAGCCC | -0.119 |
| ATCGAAAGGTCGAGGTGAGTGTAGAGAAAGGGAA | 3.21 |
| GGAACGAGGGCAATGTTGATAGCATCTGTCGACG | 0.402 |
| CGAACTAGGTCAGAACAGGACAGTAAAGGATGAT | 0.971 |
| GTACCAAGGTTAATAGGTCGTTGATGAGTAGGCG | 2.23 |
| TTACCAAGGAGAAAGGTCGTTGATGCACGCCTTG | 1.49 |
| TCTTGTAGATCACTAGAGGTTAAGAAAGTGCGCT | 2.06 |
| CAGCCTAGGTAAGGGCCAGTATAGGAGGAACGTT | -0.84 |
| TCTATTAGTTGAAGGGCAGCCGACGAGTCCGTTT | 0.97 |
| AGAACGAGGGCACGCTGAGTTGTTAGCAGAGTAG | 1.6 |
| ACTAGTTAGTCAGCTGAGGTCACACACAATTCGG | 4.19 |
| AGAATGAGGTTGCCAAAGATCAGGGAAACGCTTG | 0.143 |
| ATATGTCGGTTAAGGGTCATTCAGGTTGGTTCGC | 5.48 |
| TCTAGTTGGTCACGGAGGTCAAACACGACGGGTA | 6.21 |
| CCAGACAGGTGAAAGGTAACTGAGTCTGGTACGC | 0.972 |
| ATCGAAAGGTCGAGGTGGGTATAGAGAAAGGGAA | 3.34 |
| ATCTAAAGGTCGACGAGGTGAGTATACACCGTTT | 5.21 |
